Assay outcomes: PubChem BioAssay, Broad Institute
HSF1 inhib – HSF1 inhibition; AID 2098; activity change, negative = inhibition, % at 7.5 µM (by protocol); NIH3T3-HGL HSE-luciferase, MG132-induced, luminescence 8 h; hits give low values; 300,000 compounds, 0.77% hits;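 active = more than half of replicate wells show activity change below -50%, luminescence cut by over half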;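 note: luciferase reports HSF-1 transcriptional activity via heat shock element; 0% = median of DMSO wells and -100% = zero luminescence signal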
esBAF inh – blocks esBAF chromatin remodeling in mouse ES cells; Bmi1-luciferase knock-in reporter, 24 h; 100% = twice the neutral-well signal; reporter increase, % at 12.5 µM; 350,000 compounds, 2% hits; in the data active = activation above about 40%;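 note: 0% = median of the plate's neutral control wells and 100% = double that signal; a rise in the Bmi1 reporter signal indicates esBAF inhibition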
HSF1 activator – increases HSF-1 driven luciferase reporter signal; NIH3T3-HGL HSF-1 luciferase reporter, MG132, 8 h; 100% = twice DMSO control signal; activation, % at 9 µM; 300,000 compounds, 1.7% hits; AID 504408;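 active = mean replicate activation of at least 50% with a set share of replicates each reaching 50%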;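 note: 0% = median of the neutral control wells and 100% = twice that signal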
Vif imaging – inhibitors of HIV Vif. inhibition, % at 7.49 µM. 340,000 compounds, 0.35% hits. HEK293T cells, Vif self-association by quenched fluorescence, imaging, 24 h. AID 602346; in the data active = inhibition above about 50%, passing the limit was not always enough
* hit, by the source's call; . = no result given. This is a sample that favours compounds with a hit; in the whole collection about 3.4% have one here.

SMILES	HSF1 inhib	esBAF inh	HSF1 activator	Vif imaging
NC(=O)N/N=C/c1ccccc1OC(=O)c1cc2ccccc2oc1=O	22	31	34	-2
CCOC(=O)Nc1nc(C)c(C(=O)c2ccc(Cl)cc2)s1	2	-3	11	10
Cc1oncc1C(=O)Nc1ccc2ccccc2c1	42	10	66*	7
CNC[C@@H]1Oc2ccc(NS(=O)(=O)c3cccs3)cc2C(=O)N([C@H](C)CO)C[C@H]1C	.	-1	.	.
C[C@@H]1CN([C@@H](C)CO)C(=O)Cc2cc(NC(=O)Nc3ccc(F)cc3)ccc2O[C@H]1CN(C)Cc1ccc(C(=O)O)cc1	.	-9	.	.
N#CC1=C(N)NC(SCC(=O)O)=C(C#N)C12CCCC2	1	-3	4	-3
COc1cc(C(=O)NNC(=O)c2ccc(NC(C)=O)cc2)cc(OC)c1OC	-6	.	1	4
Cn1cnc(S(=O)(=O)N2C[C@H](O)COC[C@H]3O[C@H](CC(=O)NCc4cccc(F)c4)CC[C@@H]32)c1	.	-2	.	.
COc1ccccc1NC(=O)N(C)C[C@H]1Oc2ncc(C#CC(C)C)cc2C(=O)N([C@@H](C)CO)C[C@@H]1C	.	1	.	.
CC(C)NC(=O)N(C)C[C@H]1OCCCC[C@@H](C)Oc2ccc(NS(C)(=O)=O)cc2C(=O)N([C@@H](C)CO)C[C@H]1C	.	-3	.	.
Cc1ccc(-n2nc(C)c3cc(C(=O)O)sc32)cc1	-69*	6	-76	1
O=C(NCC1CC1)Nc1ccc(Cl)cc1	10	68*	15	-8
Cc1ccc(C)c(S(=O)(=O)NC(C)C(=O)Nc2ccc(-c3nc4ccccc4s3)cc2)c1 (stereo unspecified)	-5	52*	0	-6
S=C(NCc1ccc(Cl)cc1)Nc1ccccc1Cl	1	.	0	2
COc1cc(/C=N/N2C(=O)c3ccccc3NC2(C)c2cccc([N+](=O)[O-])c2)cc(Br)c1O (stereo unspecified)	44	12	56*	-25
CO[C@H]1CN(C)C(=O)c2ccc(NC(C)=O)cc2OC[C@H](C)N(C(=O)C2CCCCC2)C[C@@H]1C	.	1	.	.
O=C(O)c1ccc(N/N=C/c2cn(Cc3ccc(F)cc3)c3ccccc23)cc1	-69*	.	-74	5
CC(C)CNS(=O)(=O)c1ccc(C(=O)Nc2ccc3c(c2)OCCO3)cc1	12	91*	18	-4
COC(=O)c1ccccc1NC1=C/C(=N\S(=O)(=O)c2cccs2)c2ccccc2C1=O	33	3	40	-6
Clc1ccc(-c2noc(CN3CCCC3)n2)cc1	6	44*	27	4
CCOC(=O)c1sc(Nc2ccc(F)cc2)nc1C	14	.	28	.
O=C(C[C@@H]1C[C@@H]2c3cc(NC(=O)Nc4ccccc4)ccc3O[C@@H]2[C@@H](CO)O1)NCc1ccccn1	.	0	.	.
COc1ccc(C#Cc2cnc3c(c2)C(=O)N([C@@H](C)CO)C[C@H](C)[C@H](CN(C)C(C)=O)O3)cc1	.	4	.	.
COc1cccc(-c2ncc3ccccc3c2COC(=O)N2CCOCC2)c1	.	53*	.	.
NCC[C@@H]1CC[C@@H](NC(=O)C2CCCC2)[C@@H](CO)O1	.	-3	.	.
SMILES	HSF1 inhib	esBAF inh	HSF1 activator	Vif imaging
CCNC(=O)C[C@H]1C=C[C@@H](NC(=O)C2CC2)[C@H](CO)O1	.	1	.	.
N/C(=N\OC(=O)c1ccc2c(c1)OCO2)c1cccc(Br)c1	0	67*	26	-4
Cc1ccc(NC(=O)O/N=C/c2ccc(N(C)C)cc2)cc1	-32	56*	-47	-5
Cc1ccccc1S(=O)(=O)N1C[C@@H](O)COC[C@H]2O[C@@H](CC(=O)O)CC[C@@H]21	.	0	.	.
COc1cccc(C#Cc2cnc3c(c2)C(=O)N([C@@H](C)CO)C[C@@H](C)[C@@H](CN(C)C(=O)C2CCC2)O3)c1	.	4	.	.
CCNC(=O)Nc1ccc2c(c1)C(=O)N(C)[C@@H]1CC[C@H](CC(=O)NCC3CC3)O[C@@H]1CO2	.	2	.	.
CCS(=O)(=O)NCC[C@@H]1CC[C@@H](NS(=O)(=O)c2ccccc2C)[C@H](CO)O1	.	2	.	.
C(=NN1CCCCCC1)c1ccccc1	.	.	.	7
CCSc1nnc2c(n1)[nH]c1c(C)cccc12	17	89*	20	-12
COc1ccc(NC(=O)c2oc3ccccc3c2C)c(OC)c1	0	25	28	-5
O=C(c1ccco1)N1CCN(c2ncnc3c2oc2ccccc23)CC1	12	58*	36	1
